PubChem BioAssay (NCI)
This is part of a sample that, as a whole, favours compounds with a hit. Of some 83,000 tested, about 20% had one in any assay.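 A percent growth of 40 corresponds to 60% growth inhibition; 0 means no net growth; -100 means all cells died. Active threshold: below 10.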 Activity calls are given as the source filed them.

How the values were obtained:
Assay in all cases: NCI-60 one-dose screen, 48 h (100 = growth as untreated, 0 = no growth, -100 = all killed)
Conditions in all cases: 10 µM unless noted
SR leukemia = tested on: SR leukemia
RPMI-8226 leukemia = tested on: RPMI-8226 leukemia
OVCAR-8 ovarian = tested on: OVCAR-8 ovarian
OVCAR-5 ovarian = tested on: OVCAR-5 ovarian
OVCAR-4 ovarian = tested on: OVCAR-4 ovarian
SK-OV-3 ovarian = tested on: SK-OV-3 ovarian
IGROV1 ovarian = tested on: IGROV1 ovarian
OVCAR-3 ovarian = tested on: OVCAR-3 ovarian
HS 578T breast = tested on: HS 578T breast
NCI/ADR-RES ovarian = tested on: NCI/ADR-RES ovarian
T-47D breast = tested on: T-47D breast
BT-549 breast = tested on: BT-549 breast
MDA-MB-435 melanoma = tested on: MDA-MB-435 melanoma
SW-620 colon = tested on: SW-620 colon
MCF7 breast = tested on: MCF7 breast
HCT-116 colon = tested on: HCT-116 colon
HCC-2998 colon = tested on: HCC-2998 colon
KM12 colon = tested on: KM12 colon

Measured: growth

CC(=O)Cc1ccccn1
inactive: SR leukemia 108% | RPMI-8226 leukemia 103% | OVCAR-8 ovarian 110% | OVCAR-5 ovarian 110% | OVCAR-4 ovarian 106% | SK-OV-3 ovarian 119% | IGROV1 ovarian 107% | OVCAR-3 ovarian 105% | HS 578T breast 107% | NCI/ADR-RES ovarian 108% | T-47D breast 108% | BT-549 breast 97.8% | MDA-MB-435 melanoma 102% | SW-620 colon 108% | MCF7 breast 97.8% | HCT-116 colon 107% | HCC-2998 colon 111% | KM12 colon 105%

CNC1=C([N+](=O)[O-])C(c2ccccc2O)C(C#N)=C(c2cccs2)O1 (stereo unspecified)
inactive: SR leukemia 48.6% | RPMI-8226 leukemia 100% | OVCAR-8 ovarian 94.2% | OVCAR-5 ovarian 104% | OVCAR-4 ovarian 82.4% | SK-OV-3 ovarian 94.5% | IGROV1 ovarian 90.3% | OVCAR-3 ovarian 92% | HS 578T breast 92.3% | NCI/ADR-RES ovarian 102% | T-47D breast 81.7% | BT-549 breast 100% | MDA-MB-435 melanoma 97.8% | SW-620 colon 99.9% | MCF7 breast 92.3% | HCT-116 colon 98.7% | HCC-2998 colon 114% | KM12 colon 99.8%

COc1cc(CN(c2ccc(C)cc2)C2OC(=O)c3ccccc32)cc(OC)c1OC (stereo unspecified)
active: SR leukemia -6.82% | SK-OV-3 ovarian -6.21% | OVCAR-3 ovarian 6.21% | NCI/ADR-RES ovarian -16.7% | MDA-MB-435 melanoma -17.8% | HCT-116 colon 6.74% | HCC-2998 colon 4.25%
inactive: RPMI-8226 leukemia 85.4% | OVCAR-8 ovarian 50.1% | OVCAR-5 ovarian 40.3% | OVCAR-4 ovarian 65.9% | IGROV1 ovarian 46.2% | HS 578T breast 59.5% | T-47D breast 53.8% | BT-549 breast 20.8% | SW-620 colon 36.2% | MCF7 breast 13.9% | KM12 colon 17.1%

CC(C)(C)c1nn(-c2ccccc2)c2c1C(=O)CSC(c1ccc3c(c1)OCO3)N2 (stereo unspecified)
inactive: SR leukemia 78.8% | RPMI-8226 leukemia 102% | OVCAR-8 ovarian 109% | OVCAR-5 ovarian 95.7% | OVCAR-4 ovarian 103% | SK-OV-3 ovarian 95.4% | IGROV1 ovarian 88.5% | OVCAR-3 ovarian 93.2% | HS 578T breast 101% | NCI/ADR-RES ovarian 88.2% | T-47D breast 84.4% | BT-549 breast 112% | MDA-MB-435 melanoma 99.6% | SW-620 colon 108% | MCF7 breast 90.3% | HCT-116 colon 85.6% | HCC-2998 colon 105% | KM12 colon 101%

CCOC(=O)C#Cc1c(C(=O)OCC)nnn1[C@@H]1O[C@H](COC(C)=O)[C@@H](OC(C)=O)[C@H]1OC(C)=O
inactive: SR leukemia 22.8% | RPMI-8226 leukemia 94.8% | OVCAR-8 ovarian 94.1% | OVCAR-5 ovarian 100% | OVCAR-4 ovarian 104% | SK-OV-3 ovarian 109% | IGROV1 ovarian 91.5% | OVCAR-3 ovarian 62.1% | HS 578T breast 96.2% | NCI/ADR-RES ovarian 104% | T-47D breast 60.2% | BT-549 breast 111% | MDA-MB-435 melanoma 104% | SW-620 colon 13.6% | MCF7 breast 41.8% | HCT-116 colon 92.4% | HCC-2998 colon 105% | KM12 colon 109%

COc1ccc2nc(C)cc(Sc3nc4ccccc4s3)c2c1
inactive: OVCAR-8 ovarian 36.5% | OVCAR-5 ovarian 61.2% | OVCAR-4 ovarian 25.8% | SK-OV-3 ovarian 80.5% | IGROV1 ovarian 22.2% | OVCAR-3 ovarian 22.2% | HS 578T breast 62.1% | NCI/ADR-RES ovarian 29.1% | T-47D breast 32.5% | MDA-MB-435 melanoma 17.2% | SW-620 colon 31.3% | MCF7 breast 15.9% | HCT-116 colon 24.5% | HCC-2998 colon 73.8% | KM12 colon 50.5%
active: SR leukemia -48% | RPMI-8226 leukemia -39.5% | BT-549 breast -11.8%

COc1ccc(C(=O)OC2C(OC3C(O)COC(O[C@H]4C[C@H]5[C@@H]6CC=C7C[C@@H](O)CC[C@]7(C)[C@H]6CC[C@]5(C)[C@H]4[C@H](C)C(=O)CCC(C)C)C3OC(N)=O)OCC(O)C2O)cc1 (stereo partly specified)
inactive: OVCAR-8 ovarian 25.3% | OVCAR-5 ovarian 36.3% | OVCAR-4 ovarian 44.1% | IGROV1 ovarian 19.5% | OVCAR-3 ovarian 58.3% | NCI/ADR-RES ovarian 86.2% | HCC-2998 colon 52.7% | KM12 colon 27.4%
active: SR leukemia -14.1% | RPMI-8226 leukemia -32.8% | SK-OV-3 ovarian -37.2% | HS 578T breast -29.9% | T-47D breast 1.19% | BT-549 breast -2.62% | MDA-MB-435 melanoma -63% | SW-620 colon -62.1% | MCF7 breast -21.1% | HCT-116 colon -7.43%

COc1cc(/C=C/c2cc(/C=C/c3ccc(O)c(OC)c3)n(C(=O)Nc3ccc(F)c(Cl)c3)n2)ccc1O
inactive: NCI/ADR-RES ovarian 12%
active: SR leukemia 1.44% | RPMI-8226 leukemia -11.3% | OVCAR-8 ovarian -44% | OVCAR-5 ovarian 0.879% | OVCAR-4 ovarian 9.26% | SK-OV-3 ovarian -31.2% | IGROV1 ovarian 4.57% | OVCAR-3 ovarian -26.4% | HS 578T breast -12.9% | T-47D breast 2.29% | BT-549 breast -24.2% | MDA-MB-435 melanoma -25.9% | SW-620 colon 2.03% | MCF7 breast 2.06% | HCT-116 colon 2.15% | HCC-2998 colon 9.75% | KM12 colon 0.0776%

CCN(CC)CCCC(C)Nc1ccnc2ccc(Oc3ccccc3)cc12 (stereo unspecified)
inactive: SR leukemia 14.6% | RPMI-8226 leukemia 76.7% | OVCAR-8 ovarian 76.7% | OVCAR-5 ovarian 88.6% | OVCAR-4 ovarian 66.6% | SK-OV-3 ovarian 114% | IGROV1 ovarian 77% | OVCAR-3 ovarian 76.8% | HS 578T breast 82% | NCI/ADR-RES ovarian 92.8% | T-47D breast 70.7% | BT-549 breast 67.3% | MDA-MB-435 melanoma 25.8% | SW-620 colon 81.3% | MCF7 breast 69% | HCT-116 colon 48.7% | HCC-2998 colon 84% | KM12 colon 86.3%

CNCCCn1c2c(c3ccc(Cl)cc3c1=O)C(=O)c1cc(OC)cnc1-2
active: SR leukemia -33.5% | RPMI-8226 leukemia -56.3% | SW-620 colon -63.6% | MCF7 breast -45.4% | HCT-116 colon -81.4%
inactive: OVCAR-8 ovarian 40.8% | OVCAR-5 ovarian 91.9% | OVCAR-4 ovarian 58.8% | SK-OV-3 ovarian 23.7% | IGROV1 ovarian 50.3% | OVCAR-3 ovarian 49.3% | HS 578T breast 71.7% | NCI/ADR-RES ovarian 46.5% | T-47D breast 40% | BT-549 breast 45.9% | MDA-MB-435 melanoma 55.8% | HCC-2998 colon 71.3% | KM12 colon 40.7%

COc1ccc2[nH]cc(C3(c4c[nH]c5ccc(OC)cc45)C(=O)Nc4ccc(F)cc43)c2c1
inactive: SR leukemia 11.8% | RPMI-8226 leukemia 40.9% | OVCAR-8 ovarian 94.4% | OVCAR-5 ovarian 94.1% | OVCAR-4 ovarian 86.7% | SK-OV-3 ovarian 94.5% | IGROV1 ovarian 74.2% | OVCAR-3 ovarian 86.6% | HS 578T breast 73.4% | NCI/ADR-RES ovarian 94% | T-47D breast 93.7% | BT-549 breast 80.1% | SW-620 colon 25.9% | MCF7 breast 66.2% | HCT-116 colon 69% | HCC-2998 colon 72% | KM12 colon 51.1%
active: MDA-MB-435 melanoma 9.03%

CCSCC1CC(O)(c2ccccc2)C(c2ccccc2)C(c2ccc(F)cc2)O1 (stereo unspecified)
inactive: IGROV1 ovarian 11.2%
active: SR leukemia 1.33% | RPMI-8226 leukemia -16.1% | OVCAR-8 ovarian 1.93% | OVCAR-5 ovarian -2.48% | OVCAR-4 ovarian -9.01% | SK-OV-3 ovarian 6.98% | OVCAR-3 ovarian -62.9% | HS 578T breast -35.3% | NCI/ADR-RES ovarian -24.8% | T-47D breast -17.5% | BT-549 breast -12.1% | MDA-MB-435 melanoma -18.8% | SW-620 colon -25.8% | MCF7 breast 1.86% | HCT-116 colon -31.2% | HCC-2998 colon 2.23% | KM12 colon -9.64%

Cc1ccccc1C1CC(=O)c2ccccc2C1C (stereo unspecified)
inactive: SR leukemia 78.7% | RPMI-8226 leukemia 93.8% | OVCAR-8 ovarian 106% | OVCAR-5 ovarian 97.2% | OVCAR-4 ovarian 101% | SK-OV-3 ovarian 105% | IGROV1 ovarian 123% | OVCAR-3 ovarian 116% | HS 578T breast 98.9% | NCI/ADR-RES ovarian 108% | T-47D breast 107% | BT-549 breast 131% | MDA-MB-435 melanoma 91.3% | SW-620 colon 99.2% | MCF7 breast 115% | HCT-116 colon 95.3% | HCC-2998 colon 104% | KM12 colon 107%

N=C(N)c1ccc(-c2ccc(-c3ccco3)o2)cc1F
active: SR leukemia -9.28% | RPMI-8226 leukemia -23.2% | T-47D breast -27.8% | MDA-MB-435 melanoma -59.1% | SW-620 colon -11.3% | MCF7 breast -13.7% | HCT-116 colon -21.2% | HCC-2998 colon -74.7% | KM12 colon 4.94%
inactive: OVCAR-8 ovarian 45% | OVCAR-5 ovarian 17.8% | OVCAR-4 ovarian 42% | SK-OV-3 ovarian 40.1% | IGROV1 ovarian 11.9% | OVCAR-3 ovarian 54.1% | HS 578T breast 48.8% | NCI/ADR-RES ovarian 45.2% | BT-549 breast 25%

CCCCCCCCN(CCCCCCCC)C(=O)CCl
inactive: SR leukemia 83.1% | RPMI-8226 leukemia 106% | OVCAR-8 ovarian 89.4% | OVCAR-5 ovarian 120% | OVCAR-4 ovarian 97% | SK-OV-3 ovarian 109% | OVCAR-3 ovarian 108% | HS 578T breast 85.1% | NCI/ADR-RES ovarian 94.7% | T-47D breast 89.7% | BT-549 breast 98.5% | MDA-MB-435 melanoma 108% | SW-620 colon 104% | MCF7 breast 99.6% | HCT-116 colon 90.8% | HCC-2998 colon 103% | KM12 colon 112%
active: IGROV1 ovarian -18.2%

COc1cc(/C=C/c2cc(/C=C/c3ccc(O)c(OC)c3)n(C(=O)c3ccccc3Br)n2)ccc1O
active: SR leukemia -4.77% | HS 578T breast 3.59% | MDA-MB-435 melanoma -30.5% | HCT-116 colon 6.9% | KM12 colon 4.98%
inactive: RPMI-8226 leukemia 14.3% | OVCAR-8 ovarian 27.7% | OVCAR-5 ovarian 84.5% | OVCAR-4 ovarian 49.8% | SK-OV-3 ovarian 16.6% | IGROV1 ovarian 25% | OVCAR-3 ovarian 12.6% | NCI/ADR-RES ovarian 28.1% | T-47D breast 49% | BT-549 breast 14.5% | SW-620 colon 20.9% | MCF7 breast 20.2% | HCC-2998 colon 40.9%

NS(=O)(=O)c1ccc(CCn2c(SCC(=O)N/N=C/c3cc4ccccc4[nH]3)nc3ccccc3c2=O)cc1
inactive: SR leukemia 26.4% | RPMI-8226 leukemia 24.4% | OVCAR-8 ovarian 40.5% | OVCAR-5 ovarian 113% | OVCAR-4 ovarian 68.7% | SK-OV-3 ovarian 95.4% | IGROV1 ovarian 65.4% | OVCAR-3 ovarian 68.6% | HS 578T breast 64.6% | NCI/ADR-RES ovarian 99.8% | T-47D breast 45.2% | BT-549 breast 74.3% | MDA-MB-435 melanoma 45.9% | SW-620 colon 71.9% | MCF7 breast 37.7% | HCT-116 colon 29.6% | HCC-2998 colon 88% | KM12 colon 50%
